Sequences and labels used below:
T1: RBFOX1 RRM (Homo sapiens, UniProt Q9NWB1 109-208)
T1 sequence: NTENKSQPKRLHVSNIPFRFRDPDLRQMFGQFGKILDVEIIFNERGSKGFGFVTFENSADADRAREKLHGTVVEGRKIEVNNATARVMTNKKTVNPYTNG

B1: AGCAGGG (DNA:RNA)
RNA: GGGAGACCGGAAUUCAGAUUGUCCAGCAGGGUUAAAUCCCGUCGUAGCCACCA
DNA 1: CAATCTGAATTCCGGTCTCCC
DNA 2: TGGTGGCTACGACGGGATT
B2: UGAGGUG (DNA:RNA)
RNA: B1 RNA with A25U, C27A, A28G, G30U
DNA 1: CAATCTGAATTCCGGTCTCCC
DNA 2: TGGTGGCTACGACGGGATT
B3: UCCGUAG (DNA:RNA)
RNA: B1 RNA with A25U, G26C, A28G, G29U, G30A
DNA 1: CAATCTGAATTCCGGTCTCCC
DNA 2: TGGTGGCTACGACGGGATT
B4: CGUAUGC (DNA:RNA)
RNA: B1 RNA with A25C, C27U, G29U, G31C
DNA 1: CAATCTGAATTCCGGTCTCCC
DNA 2: TGGTGGCTACGACGGGATT
B5: UGUAUUG (DNA:RNA)
RNA: B1 RNA with A25U, C27U, G29U, G30U
DNA 1: CAATCTGAATTCCGGTCTCCC
DNA 2: TGGTGGCTACGACGGGATT
B6: UGUAUGC (DNA:RNA)
RNA: B1 RNA with A25U, C27U, G29U, G31C
DNA 1: CAATCTGAATTCCGGTCTCCC
DNA 2: TGGTGGCTACGACGGGATT
B7: UUCUGCU (DNA:RNA)
RNA: B1 RNA with A25U, G26U, A28U, G30C, G31U
DNA 1: CAATCTGAATTCCGGTCTCCC
DNA 2: TGGTGGCTACGACGGGATT
B8: UGUAACC (DNA:RNA)
RNA: B1 RNA with A25U, C27U, G29A, G30C, G31C
DNA 1: CAATCTGAATTCCGGTCTCCC
DNA 2: TGGTGGCTACGACGGGATT
B9: AGGCGUG (DNA:RNA)
RNA: B1 RNA with C27G, A28C, G30U
DNA 1: CAATCTGAATTCCGGTCTCCC
DNA 2: TGGTGGCTACGACGGGATT

Numbering of substitutions follows the chain as printed; changes in the protein carry UniProt numbers. In all, about 16,000 sequences were measured (“ka relative to ugcaugu”: median about 0.0091, highest 2% from about 0.032 on). This excerpt belongs to a sample that is enriched for the highest values.

The assay has as its target T1, RBFOX1 RRM. The experiment in a line: EMSA; HiTS-Eq, 1 nM pool, 10 min; buffer printed only for the single-RNA assays: 10 mM Tris pH 7.5, 150 mM NaCl, 3.4 mM EDTA, 0.001% NP-40, 30 C. The following applies: tags: His6 N-terminal (pET28a); label: 5' 32P. In outline: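 These values rest on relative association constants, computed from read-count changes of each RNA species versus the control reaction and normalised to the cognate motif. Reads came from free RNA recovered by 8% native PAGE after purified RbFox RRM (wild type or mutant) at increasing concentrations was equilibrated for 10 min in 50 µL with 1 nM of a 5′-radiolabelled pool with 7 randomized nucleotides and DNA-annealed flanks.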
Consider B1, for which the binding signal is 0.0126 KA relative to UGCAUGU.
In the case of B2 it was 0.0201 KA relative to UGCAUGU.
Turning to B3, the binding signal is 0.00757 KA relative to UGCAUGU.
Regarding B4, the binding signal was 0.014 KA relative to UGCAUGU.
As for B5, the binding signal is 0.0262 KA relative to UGCAUGU.
Take B6: the binding signal is 0.0374 KA relative to UGCAUGU.
For B7, the binding signal was 0.0203 KA relative to UGCAUGU.
The figure for B8 is 0.00753 KA relative to UGCAUGU; for B9 it is 0.0157 KA relative to UGCAUGU.
